Test results taken from PubChem BioAssay (NCI).
This is part of a sample that, as a whole, favours compounds with a hit. Of some 83,000 tested, about 20% had one in any assay.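 The test compound was applied at a single concentration to cells in 96-well plates for 48 hours, and percent growth was recorded.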 Values without a mark were called inactive. Active and inactive are the calls of the source. How the source made its calls: active means growth percent below 10; inactive means the rest.

Columns and labels:
Assay in all cases: NCI-60 one-dose screen, 48 h (100 = growth as untreated, 0 = no growth, -100 = all killed)
Conditions in all cases: 10 µM unless noted
HCT-15 colon = tested on: HCT-15 colon
HT29 colon = tested on: HT29 colon
SNB-75 CNS = tested on: SNB-75 CNS
SNB-19 CNS = tested on: SNB-19 CNS
U251 CNS = tested on: U251 CNS
PC-3 prostate = tested on: PC-3 prostate
SK-MEL-5 melanoma = tested on: SK-MEL-5 melanoma
UACC-62 melanoma = tested on: UACC-62 melanoma
LOX IMVI melanoma = tested on: LOX IMVI melanoma
SK-MEL-28 melanoma = tested on: SK-MEL-28 melanoma
SK-MEL-2 melanoma = tested on: SK-MEL-2 melanoma
EKVX NSCLC = tested on: EKVX NSCLC
SN12C renal = tested on: SN12C renal
UO-31 renal = tested on: UO-31 renal
TK-10 renal = tested on: TK-10 renal
ACHN renal = tested on: ACHN renal
CAKI-1 renal = tested on: CAKI-1 renal
A498 renal = tested on: A498 renal
CCRF-CEM leukemia = tested on: CCRF-CEM leukemia
MOLT-4 leukemia = tested on: MOLT-4 leukemia

Structure (SMILES) | growth (HCT-15 colon) | growth (HT29 colon) | growth (SNB-75 CNS) | growth (SNB-19 CNS) | growth (U251 CNS) | growth (PC-3 prostate) | growth (SK-MEL-5 melanoma) | growth (UACC-62 melanoma) | growth (LOX IMVI melanoma) | growth (SK-MEL-28 melanoma) | growth (SK-MEL-2 melanoma) | growth (EKVX NSCLC) | growth (SN12C renal) | growth (UO-31 renal) | growth (TK-10 renal) | growth (ACHN renal) | growth (CAKI-1 renal) | growth (A498 renal) | growth (CCRF-CEM leukemia) | growth (MOLT-4 leukemia)
Cc1cccc(-c2ccccc2Oc2ccc3nnc(Cl)n3n2)c1 | 99.6% | 107% | 89.4% | 97.8% | 94.6% | 103% | 98.5% | 96.8% | 93.7% | 107% | 105% | 98.2% | 101% | 90.6% | 103% | 105% | 92.2% | 117% | 103% | 103%
NS(=O)(=O)c1ccc(Nc2nc(N/N=C/c3cc(Br)c(O)c(Br)c3)nc(Nc3ccccc3)n2)cc1 | 80.5% | 32.1% | 25.7% | 14.9% | 27.6% | 57.7% | -26.6% (active) | -26.6% (active) | -23.5% (active) | 34.4% | -5.4% (active) | 86.3% | 46.3% | 85.3% | 113% | 92.3% | 94.4% | 102% | 10.5% | -8.36% (active)
O=C(NN1C(=O)/C(=C/C=C/c2ccc([N+](=O)[O-])o2)SC1=S)c1ccc(O)cc1 | -73% (active) | -67.7% (active) | -65.1% (active) | -100% (active) | -91.4% (active) | -67.2% (active) | -100% (active) | -99.3% (active) | -84.8% (active) | -100% (active) | -89.4% (active) | -98.1% (active) | -97.5% (active) | -92.7% (active) | -99.3% (active) | -100% (active) | -100% (active) | – | -24% (active) | -40.7% (active)
O=[N+]([O-])c1cccc(-c2nnc3c(/C=C/c4ccc(F)cc4)nc4ccccc4n23)c1 | 85.8% | 98.5% | 54.1% | 92.5% | 95.9% | 103% | 90.9% | 85.1% | 98.5% | 107% | 97.7% | 96.2% | 88% | 78.3% | 121% | 93.8% | 88.8% | 102% | 102% | 90.7%
Clc1ccc2c(NCCNC34CC5CC(CC(C5)C3)C4)ccnc2c1 | -82% (active) | -50.8% (active) | -74.9% (active) | -54.2% (active) | -61.8% (active) | -5.27% (active) | -96% (active) | -89.9% (active) | -91.5% (active) | -93.5% (active) | -88% (active) | -67.5% (active) | -74.5% (active) | -98.6% (active) | -94.7% (active) | -95.8% (active) | – | -94.2% (active) | 4.53% (active) | –
COc1c(B(O)O)cc(F)cc1-c1nc2c(F)cc3[nH]ncc3c2c2c1CCCC2 | 4.25% (active) | 21.1% | -78.1% (active) | 7.54% (active) | 10.8% | 12.8% | 7.04% (active) | -7% (active) | -16.6% (active) | 25.7% | 46.8% | 13.5% | 17.2% | 3.57% (active) | 21.3% | 4.28% (active) | 0.122% (active) | – | -3.23% (active) | 17%
O=C(N/N=C/c1ccc(-c2cccc([N+](=O)[O-])c2)s1)c1[nH]c2ccc(Br)cc2c1-c1ccccc1 | 84.9% | 109% | 86.8% | 56.1% | 73.4% | 85.7% | 93.8% | 70.5% | 85.8% | 87.6% | 84.4% | 94.7% | 91.4% | 82.1% | 101% | 87.3% | 90.4% | – | 91% | 69.3%
O=C(N/N=C/c1ccc(Br)o1)c1[nH]c2ccc(Br)cc2c1-c1ccccc1 | -6.94% (active) | -46.2% (active) | -18.3% (active) | 0.0073% (active) | -75.3% (active) | 7.74% (active) | -78.5% (active) | 5.43% (active) | -62.8% (active) | -20.9% (active) | 3.4% (active) | 12.6% | -59.1% (active) | -34% (active) | 9.96% (active) | -21.3% (active) | – | -7.37% (active) | 4.07% (active) | -0.952% (active)
CS(=O)(=O)Nc1cc(-c2ccc3ncnc(N4CCc5cc(F)c(Cl)cc54)c3c2)cnc1Cl | 7.55% (active) | 19.7% | -17.7% (active) | 27% | 17.8% | 12.9% | -72.8% (active) | -43.2% (active) | -29.2% (active) | -0.47% (active) | -31.6% (active) | -23% (active) | 19.3% | 5.68% (active) | -1.98% (active) | 9.43% (active) | -8.1% (active) | – | 16.7% | -47.4% (active)
Cc1cc(=O)oc2cc(OCC(O)CNN3C(=O)c4cccc5c(N6CCN(C)CC6)ccc(c45)C3=O)ccc12 (centres undefined) | 91% | 89.6% | 82.4% | 96.2% | 103% | 105% | 102% | 79.2% | 71% | -17.3% (active) | 92.2% | 97.3% | 88.9% | 83.8% | 138% | 91.2% | – | 122% | 96.7% | 90.4%
COc1ccc2c(c1)c(-c1cc(N)n3nc(-c4c[nH]c5ccccc45)cc3n1)cn2C | -69.8% (active) | -71.7% (active) | -24.8% (active) | -57.1% (active) | -87.8% (active) | 1.08% (active) | -94.8% (active) | -92% (active) | -86.1% (active) | -94.6% (active) | -65.4% (active) | – | -81% (active) | -71.1% (active) | -92.5% (active) | -79.6% (active) | -70.2% (active) | -57.8% (active) | -25.1% (active) | –
CCCSc1nnc(-c2c(C)nc3sccn23)o1 | 65.8% | 101% | 91.5% | 81.2% | 87.5% | 86.6% | 81.6% | 69.1% | 88.9% | 106% | 104% | 66.8% | 87.1% | 69.9% | 113% | 84.9% | – | 92.3% | 86.3% | 94.4%
O=C(c1ccc(O)cc1)C1[C@H](c2ccc(Cl)cc2)[C@@H](c2ccccc2)NC12C(=O)Nc1ccccc12 (some centres undefined) | -70.8% (active) | -66.3% (active) | 43.5% | 13.2% | -0.272% (active) | 1.61% (active) | -92.9% (active) | -22.4% (active) | -100% (active) | 17.9% | -72.3% (active) | – | -83.8% (active) | 3.54% (active) | 11.8% | 3.11% (active) | 3.82% (active) | -2.62% (active) | -7.04% (active) | -34.3% (active)
O=C1CCC(N2C(=O)c3cccc(NCCOCCOCCOCCC(=O)NCCCC(=O)NC(c4ccc5c(c4)OCO5)c4cc(Cl)c5cccnc5c4O)c3C2=O)C(=O)C1 (centres undefined) | 88.8% | 28.5% | 62.7% | 28.5% | 27.2% | 32.5% | 43.6% | 0.155% (active) | -37.6% (active) | 20.4% | -5.74% (active) | 38.1% | 26.9% | 64.5% | 95.2% | 89.3% | – | 104% | -4.69% (active) | 8.18% (active)
O=C1Nc2ccccc2/C1=C\c1ccc(OCC(=O)c2ccc(Br)cc2)cc1 | 45.4% | 82.7% | 79.6% | 79.6% | 71.5% | 62.4% | 28.9% | 52.6% | 28.9% | 80.2% | 72.4% | 65.6% | 62.7% | 48.5% | 94.9% | 70% | – | 100% | 58.2% | 8.54% (active)
COc1cc(/C=C/C(=O)c2ccc(S(=O)(=O)NCCNc3nc(N(C)C)nc(N4CCOCC4)n3)cc2)cc(OC)c1OC | -100% (active) | -100% (active) | 20% | 29.1% | -100% (active) | -76.5% (active) | 18.8% | -21.7% (active) | -100% (active) | -100% (active) | 81.4% | – | -22% (active) | 12.8% | 13.5% | -100% (active) | 39.4% | 51.9% | -27.9% (active) | –
